Laboratory results published in PubChem BioAssay (NCATS).
Values joined by “and” are separate entries in the source; they are usually repeats but may differ in a detail not shown here. Equal entries are not always repeated. Records with an inconclusive call do not appear. A call without a number means that no potency is given here. Active and inactive are the calls of the source. The call rests on the fitted dose curve; in most records, active means well fitted curve in the direction sought with a large enough effect; inconclusive means small, poorly fitted or top-dose-only effect, or another doubt; inactive means no such curve, though single readings can be large; an effect the other way counts as inactive or inconclusive.

How the values were obtained:
[1] = molecular target: Lysine-specific demethylase 5B (Homo sapiens) (UniProt Q9UGL1); experiment: Optimization screen for KDM5B Histone Demethylases FDH coupled qHTS against the LOPAC library (AID 1347166); conditions: KDM5B demethylation, FDH-coupled NADH fluorescence (FDH is formaldehyde dehydrogenase); series mostly up to 57.5 µM
Outline: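 KDM5BDeltaAP (200nM final) in 50mM HEPES pH 7.5, 0.01% Tween-20 was preincubated with compound for 10 min at room temperature. A substrate mix of 12.5uM H3K4Me3, 25uM a-ketoglutarate, ascorbate, Fe2+, NAD+ and formaldehyde dehydrogenase was then added. NADH fluorescence (340/450 nm) was read initially and after 30 min.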

[2] = tested on: Zika virus NS2B-NS3 protease (unlinked complex); experiment: Primary screen GU Rhodamine qHTS for Zika virus inhibitors: Unlinked NS2B-NS3 protease assay (AID 1347159); conditions: Recombinant ZIKV NS2B-NS3 protease, Rhodamine110 substrate fluorescence; series mostly up to 107 µM; further: nearly all actives have a fitted effect of over 60% in size; further: potency means the concentration at half of the fitted maximal effect
Outline: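 In dose–response format, inhibition of unlinked protease (25 nM) was measured with 1.5 microM bis-peptide Rhodamine110 substrate. Aprotinin served as the intraplate control.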

[3] = Vero cells viability qHTS for Zika virus inhibitors (AID 1347167); conditions: cytotoxicity counter-screen (Zika); series mostly up to 45.9 µM
Outline: (§1)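 qHTS titration; 24-48 h compound exposure, 37 degrees C/5% CO2; DMEM, 4% FBS; CellTiter Glo ATP luminescence.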

[4] = Tertiary RLuc qRT-PCR qHTS assay for Zika virus inhibitors (AID 1347169); conditions: infected Vero cells, reporter luminescence, 48-72 h; series mostly up to 45.9 µM; further: nearly all actives have a fitted effect of over 55% in size; further: potency means the concentration at half of the fitted maximal effect
Outline: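 Inhibition of ZIKV-RLuc replication in Vero cells, read as Renilla luminescence 1-1.5 hrs after live-cell substrate addition, following 48-72 hrs infection at MOI 1-2 in presence of compound.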

[5] = Confirmatory screen GU Rhodamine qHTS for Zika virus inhibitors qHTS (AID 1347157); conditions: purified enzyme assay, Rhodamine110 substrate fluorescence, 15 min; further: potency means the concentration at half of the fitted maximal effect; nearly all actives have a fitted effect of over 70% in size
Outline: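 Buffer 10 mM Tris-HCl pH 8.0, 0.01% Tween 20. Unlinked protease 25 nM; compound preincubation 15 min, RT, protected from light. Substrate Rhod110, 1.5 microM; ~15% conversion in 15 min.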

[6] = ZIKV-mCherry secondary qHTS for Zika virus inhibitors (AID 1347158); conditions: Vero cells, ZIKV-mCherry infection imaging, 48-72 h; series mostly up to 49.2 µM; further: top concentration of the series differs between compounds
Outline: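 Read-out is percent infection: mCherry-positive Vero cells (nuclear-proximal intensity >450 RFU, 3 SD above negative controls) counted by high-content imaging of Hoechst-stained, PFA-fixed wells after 48-72 h with ZIKV-mCherry at MOI 1 and compound.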

[7] = Confirmatory screen NINDS Rhodamine qHTS for Zika virus inhibitors (AID 1347161); conditions: purified enzyme assay, Rhodamine110 substrate fluorescence, 15 min; series mostly up to 114 µM; further: nearly all actives have a fitted effect of over 60% in size; further: potency means the concentration at half of the fitted maximal effect
Outline: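 Single-chain NS2B-NS3 protease, 25 nM, pH 8.0; compounds preincubated 15 min. Activity: Rhodamine110 release from 1.5 microM substrate over 15 min, room temperature, data fitted to 4-parameter Hill.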

[8] = tested on: Zika virus NS2B-NS3 protease (linked); experiment: 384 well plate NINDS AMC confirmatory qHTS for Zika virus inhibitors (AID 1347163); conditions: Recombinant NS2B-NS3 protease, Ac-VKTGKR-AMC fluorescence; further: potency means the concentration at half of the fitted maximal effect; nearly all actives have a fitted effect of over 50% in size
Outline: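 Enzyme (5, 30 or 60 nM final) first met test compounds for ~15 min. The AMC-tagged peptide Ac-VKTGKR-AMC followed at 30 microM. Fluorescence was then recorded at 25 min and scaled against no-enzyme and no-inhibitor wells.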

[9] = tested on: Zika virus NS2B-NS3 protease (linked construct); experiment: 384 well plate NINDS Rhodamine confirmatory qHTS for Zika virus inhibitors (AID 1347164); conditions: rhodamine-110 peptide substrate fluorescence; series mostly up to 100 µM; further: nearly all actives have a fitted effect of over 65% in size; further: potency means the concentration at half of the fitted maximal effect
Outline: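 Cleavage of Ac-LKRR-Rhodamine 110 (10 microM final) by linked protease (final 5, 30 or 60 nM) was followed as fluorescence at 485/538 nm after 25 min, room temperature, dark. Compounds preincubated ~15 min.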

[10] = HepG2 cells viability qHTS for Zika virus inhibitors (AID 1347168); conditions: Zika counter-screen; series mostly up to 45.9 µM
Outline: as §1

Sequence of Lysine-specific demethylase 5B (Homo sapiens) (Q9UGL1 whole entry, looked up): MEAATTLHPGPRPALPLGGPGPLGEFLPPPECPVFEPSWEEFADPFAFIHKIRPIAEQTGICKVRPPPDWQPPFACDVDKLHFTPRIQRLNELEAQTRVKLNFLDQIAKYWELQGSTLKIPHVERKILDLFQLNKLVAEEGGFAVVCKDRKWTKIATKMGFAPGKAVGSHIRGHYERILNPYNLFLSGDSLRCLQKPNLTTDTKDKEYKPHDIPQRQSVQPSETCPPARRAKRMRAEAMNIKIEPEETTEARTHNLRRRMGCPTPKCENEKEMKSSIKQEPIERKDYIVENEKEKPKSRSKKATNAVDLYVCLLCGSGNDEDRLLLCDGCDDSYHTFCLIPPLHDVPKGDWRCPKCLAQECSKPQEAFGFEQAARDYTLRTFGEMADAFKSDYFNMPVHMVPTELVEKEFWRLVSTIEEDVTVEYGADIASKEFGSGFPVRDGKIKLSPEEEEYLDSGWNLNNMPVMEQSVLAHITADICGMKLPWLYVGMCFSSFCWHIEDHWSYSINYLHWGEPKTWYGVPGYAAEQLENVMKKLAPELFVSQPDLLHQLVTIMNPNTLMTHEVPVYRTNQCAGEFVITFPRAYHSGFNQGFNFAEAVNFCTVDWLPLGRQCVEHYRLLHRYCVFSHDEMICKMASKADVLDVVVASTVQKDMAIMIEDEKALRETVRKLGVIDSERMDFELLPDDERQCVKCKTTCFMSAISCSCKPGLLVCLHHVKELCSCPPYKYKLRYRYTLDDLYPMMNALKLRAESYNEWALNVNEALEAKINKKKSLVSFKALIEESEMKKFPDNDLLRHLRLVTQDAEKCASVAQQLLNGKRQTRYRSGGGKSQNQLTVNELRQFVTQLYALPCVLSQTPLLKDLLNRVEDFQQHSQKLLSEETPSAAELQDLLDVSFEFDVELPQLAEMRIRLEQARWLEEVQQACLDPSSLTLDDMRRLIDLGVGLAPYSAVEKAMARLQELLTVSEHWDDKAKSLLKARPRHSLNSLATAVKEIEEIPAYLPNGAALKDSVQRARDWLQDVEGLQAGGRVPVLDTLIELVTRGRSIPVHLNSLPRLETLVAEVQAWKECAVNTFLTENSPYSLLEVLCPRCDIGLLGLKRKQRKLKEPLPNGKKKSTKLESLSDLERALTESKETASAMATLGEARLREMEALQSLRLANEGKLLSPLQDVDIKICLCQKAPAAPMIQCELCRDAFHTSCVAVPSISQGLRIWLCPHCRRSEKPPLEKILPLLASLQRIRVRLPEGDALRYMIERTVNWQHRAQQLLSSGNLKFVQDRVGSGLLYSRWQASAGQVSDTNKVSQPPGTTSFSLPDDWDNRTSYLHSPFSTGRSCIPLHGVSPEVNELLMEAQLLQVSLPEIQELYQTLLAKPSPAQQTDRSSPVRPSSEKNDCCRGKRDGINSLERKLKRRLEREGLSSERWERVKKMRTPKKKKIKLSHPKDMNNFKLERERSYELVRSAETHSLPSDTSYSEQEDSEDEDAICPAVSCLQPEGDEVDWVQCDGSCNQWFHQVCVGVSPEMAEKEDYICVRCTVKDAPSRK

## O=c1[nH]c2ccccc2n1CCCN1CCC(n2c(=O)[nH]c3cc(Cl)ccc32)CC1
[1]
  outcome: inactive

## C[C@H]1O[C@@H](O[C@H]2[C@@H](O)C[C@H](O[C@H]3[C@@H](O)C[C@H](O[C@H]4CC[C@@]5(C)[C@H](CC[C@@H]6[C@@H]5CC[C@]5(C)[C@@H](C7=CC(=O)OC7)CC[C@]65O)C4)O[C@@H]3C)O[C@@H]2C)C[C@H](O)[C@@H]1O
[2]
  Potency: inactive
[3]
  outcome: inactive
[4]
  Potency: 0.107 µM (active)

## O=c1[nH]c2ccccc2n1C1CCN(CCCC(c2ccc(F)cc2)c2ccc(F)cc2)CC1
[2]
  Potency: inactive
[1]
  outcome: inactive

## O=C(O)C(=O)c1cn(Cc2ccccc2)c2ccc(-c3ccc(OC(F)(F)F)cc3)cc12
[5]
  Potency: 1.24 µM (active) and 1.56 µM (active)
[6]
  outcome: inactive
[2]
  Potency: 1.58 µM (active)
[7]
  Potency: 1.24 µM (active) and 1.75 µM (active)
[8]
  Potency: 11.2 µM (active)
[9]
  Potency: 12.6 µM (active) and 3.16 µM (active)
[3]
  outcome: inactive
[10]
  outcome: inactive

## CN(C)[C@@H]1C(=O)C(C(N)=O)=C(O)[C@@]2(O)C(=O)C3=C(O)c4c(O)cccc4[C@@](C)(O)[C@H]3C[C@@H]12
[7]
  Potency: inactive
[8]
  Potency: 224 µM (active)
[9]
  Potency: inactive

## O=c1oc2ccccc2c(O)c1C(CC(O)c1ccc(-c2ccc(Br)cc2)cc1)c1ccccc1 (stereo unspecified)
[5]
  Potency: 7.94 µM (active)
[7]
  Potency: 3.16 µM (active)
[8]
  Potency: 31.6 µM (active)
[9]
  Potency: 6.31 µM (active)

## CN1C[C@H](CNC(=O)OCc2ccccc2)C[C@@H]2c3cccc4c3c(cn4C)C[C@H]21
[7]
  Potency: inactive
[3]
  outcome: inactive
[10]
  outcome: inactive
[4]
  Potency: inactive

## NN=C(N)N
[1]
  outcome: inactive

## c1ccc(C2CC2)c(OCC2=NCCN2)c1
[1]
  outcome: inactive

## COC[C@H]1OC(=O)c2coc3c2[C@@]1(C)C1=C(C3=O)C2CCC(=O)[C@@]2(C)C[C@H]1OC(C)=O (stereo partly specified)
[2]
  Potency: inactive
[1]
  outcome: inactive

## Fc1ccc(C(OCCN2CCN(CCCc3ccccc3)CC2)c2ccc(F)cc2)cc1
[1]
  outcome: inactive

## CNC(=O)c1ccc(N2C(=S)N(c3ccc(C#N)c(C(F)(F)F)c3)C(=O)C23CCC3)cc1F
[2]
  Potency: inactive
